Assay results from PubChem BioAssay.
For some assays here: Entries with a potency or affinity are not part of this list. Active and inactive are the calls of the source. Unless noted, no rule for the calls is given here.

Key:
[1] = antimalarial activity against Dd2 strain (AID 2302;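 active = growth inhibition above 50% at the single 2 µM test dose, taken to imply half-maximal potency below 2 µM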;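 also: 0% = DMSO untreated growth and 100% = chloroquine plus artemisinin killed control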); conditions: P. falciparum Dd2 in RBCs, LDH growth readout, 72 h; at 2 µM; stronger effect = higher value
[2] = human hepatoma cell viability loss – ATP luminescence, cytotoxicity control for P. falciparum antimalarial project, primary screen (AID 2303;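 active = inhibition above 50%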;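 also: 0% = DMSO wells and 100% = digitonin-killed cells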); conditions: HepG2 viability, 24-48 h, at 10 µM, stronger effect = higher value
[3] = target: L-lactate dehydrogenase (Plasmodium falciparum (isolate CDC / Honduras)) (UniProt Q27743); assay: PfLDH activity inhibition – cell lysate, 3D7 strain, counter-screen for P. falciparum growth inhibition project (AID 2304);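 also: 0% = vehicle and 100% = reference inhibitor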; conditions: P. falciparum 3D7 crude extract, LDH APAD/NBT absorbance; at 2 µM; stronger effect = higher value
[4] = inhibition of 3D7 malaria parasite growth – strain 3D7 (AID 2306);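 also: 0% = DMSO wells and 100% = chloroquine plus artemisinin control wells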; conditions: P. falciparum 3D7 erythrocytic growth, LDH absorbance, 72 h; at 2 µM; stronger effect = higher value
[5] = target: Calcium-dependent protein kinase 1 (Plasmodium falciparum (isolate 3D7)) (UniProt P62344); assay: PfCDPK1 kinase inhibitors, biochemical, TCAMS library (AID 1159585; cut-off not given, nearly all actives have IC50 up to about 0.98 µM;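 also: inhibitors leave more ATP so luminescence rises with inhibition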); conditions: recombinant PfCDPK1, Kinase-Glo ATP depletion luminescence
[6] = target: Plasmodium falciparum protein kinase 6 (PK6, PF3D7_1337100) (UniProt Q8IDW1); assay: PfPK6 kinase inhibitors, biochemical, TCAMS library (AID 1159586); conditions: recombinant PfPK6, Kinase-Glo ATP depletion luminescence
[7] = target: Protein kinase 7 (PK7), Plasmodium falciparum 3D7 (PF3D7_0213400) (UniProt Q7YTF7); assay: inhibition of Plasmodium PK7 catalytic activity – biochemical, TCAMS antimalarial set, Kinase-Glo luminescence (AID 1159587); conditions: recombinant PfPK7, Kinase-Glo ATP depletion luminescence
[8] = target: Calcium-dependent protein kinase 4 (Plasmodium falciparum (isolate 3D7)) (UniProt Q8IBS5); assay: PfCDPK4 kinase inhibitors, biochemical, TCAMS library (AID 1159588; cut-off not given, nearly all actives have IC50 up to about 0.91 µM); conditions: recombinant PfCDPK4, Kinase-Glo ATP depletion luminescence
Calcium-dependent protein kinase 4 (Plasmodium falciparum (isolate 3D7)), sequence (Q8IBS5 whole entry, looked up): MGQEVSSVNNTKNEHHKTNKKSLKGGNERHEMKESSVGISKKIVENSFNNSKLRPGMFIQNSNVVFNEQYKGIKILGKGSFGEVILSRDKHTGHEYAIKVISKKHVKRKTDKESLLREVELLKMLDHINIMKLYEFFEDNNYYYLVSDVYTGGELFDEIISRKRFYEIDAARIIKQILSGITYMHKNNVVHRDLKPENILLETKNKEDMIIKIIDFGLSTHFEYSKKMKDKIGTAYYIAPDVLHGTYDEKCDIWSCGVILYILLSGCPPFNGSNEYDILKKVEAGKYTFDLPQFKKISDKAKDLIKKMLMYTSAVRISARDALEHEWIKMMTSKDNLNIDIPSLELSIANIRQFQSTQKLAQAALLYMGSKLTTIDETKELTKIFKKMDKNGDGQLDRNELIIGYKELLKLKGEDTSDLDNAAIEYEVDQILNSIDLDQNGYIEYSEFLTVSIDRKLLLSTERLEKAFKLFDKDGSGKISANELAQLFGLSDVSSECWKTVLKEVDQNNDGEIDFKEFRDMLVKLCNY

Plasmodium falciparum protein kinase 6 (PK6, PF3D7_1337100), sequence (Q8IDW1 1-305): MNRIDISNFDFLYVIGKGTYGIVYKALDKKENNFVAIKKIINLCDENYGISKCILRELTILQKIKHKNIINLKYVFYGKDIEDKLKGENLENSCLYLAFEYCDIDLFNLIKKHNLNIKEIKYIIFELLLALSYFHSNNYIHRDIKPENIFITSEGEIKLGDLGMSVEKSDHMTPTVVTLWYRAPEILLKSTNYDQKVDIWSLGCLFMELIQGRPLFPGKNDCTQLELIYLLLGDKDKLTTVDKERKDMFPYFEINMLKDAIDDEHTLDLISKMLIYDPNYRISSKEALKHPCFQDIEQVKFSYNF
Protein kinase 7 (PK7), Plasmodium falciparum 3D7 (PF3D7_0213400), sequence (Q7YTF7 1-343): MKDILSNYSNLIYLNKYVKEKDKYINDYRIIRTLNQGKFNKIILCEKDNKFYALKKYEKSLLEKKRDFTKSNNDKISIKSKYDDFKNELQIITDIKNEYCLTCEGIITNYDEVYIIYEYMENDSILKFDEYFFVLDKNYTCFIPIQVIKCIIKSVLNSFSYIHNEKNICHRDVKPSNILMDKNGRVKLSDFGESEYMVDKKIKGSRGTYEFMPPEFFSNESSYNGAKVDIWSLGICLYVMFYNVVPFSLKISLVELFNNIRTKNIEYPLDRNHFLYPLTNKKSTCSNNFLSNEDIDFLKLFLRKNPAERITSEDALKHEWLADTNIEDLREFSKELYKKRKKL
L-lactate dehydrogenase (Plasmodium falciparum (isolate CDC / Honduras)), sequence (Q27743 whole entry, looked up): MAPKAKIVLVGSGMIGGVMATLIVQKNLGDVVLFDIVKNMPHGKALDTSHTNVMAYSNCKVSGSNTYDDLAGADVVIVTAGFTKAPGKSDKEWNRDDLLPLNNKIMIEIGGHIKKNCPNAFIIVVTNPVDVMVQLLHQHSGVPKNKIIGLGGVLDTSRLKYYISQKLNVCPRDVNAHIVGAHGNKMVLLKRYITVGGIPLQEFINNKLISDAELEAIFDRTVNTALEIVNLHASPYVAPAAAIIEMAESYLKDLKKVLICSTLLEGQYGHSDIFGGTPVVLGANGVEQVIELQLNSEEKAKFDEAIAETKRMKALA
Calcium-dependent protein kinase 1 (Plasmodium falciparum (isolate 3D7)), sequence (P62344 whole entry, looked up): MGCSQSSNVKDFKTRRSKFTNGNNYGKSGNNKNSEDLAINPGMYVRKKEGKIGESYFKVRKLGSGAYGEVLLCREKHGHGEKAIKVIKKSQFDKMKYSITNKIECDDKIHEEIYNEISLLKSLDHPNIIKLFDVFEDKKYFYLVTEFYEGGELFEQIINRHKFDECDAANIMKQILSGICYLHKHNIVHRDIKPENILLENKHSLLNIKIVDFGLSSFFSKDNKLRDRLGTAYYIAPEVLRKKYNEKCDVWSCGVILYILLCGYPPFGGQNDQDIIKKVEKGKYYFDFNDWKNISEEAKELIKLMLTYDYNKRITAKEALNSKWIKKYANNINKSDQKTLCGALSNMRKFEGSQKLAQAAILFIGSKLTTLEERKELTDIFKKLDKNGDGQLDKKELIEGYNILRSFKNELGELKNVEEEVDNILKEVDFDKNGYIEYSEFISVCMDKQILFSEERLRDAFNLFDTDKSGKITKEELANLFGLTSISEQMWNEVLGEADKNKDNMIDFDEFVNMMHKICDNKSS

CCc1cccc2sc(N3CCN(C(=O)c4ccc([N+](=O)[O-])o4)CC3)nc12
inactive: inhibition [2] 2% | inhibition [3] 0% | outcome [5] | outcome [6] | outcome [7] | outcome [8]
active: growth inhibition [1] 94% | growth inhibition [4] 97%

CN(C)Cc1ccc(-c2ccc(NC(=O)c3ccc4c(=O)n(Cc5ccoc5)cnc4c3)cc2)cc1
active: growth inhibition [4] 80%
inactive: growth inhibition [1] 16% | inhibition [2] 32% | inhibition [3] 3% | outcome [5] | outcome [6] | outcome [7] | outcome [8]

O=C(c1ccco1)c1cn(CCOc2ccccc2)c2ccccc12
active: growth inhibition [4] 98%
inactive: growth inhibition [1] 10% | inhibition [2] 5% | inhibition [3] -4% | outcome [5] | outcome [6] | outcome [7] | outcome [8]

CNC(=O)c1cnc(Nc2ccc(N3CCOCC3)cc2)nc1Nc1cccc(O)c1
inactive: inhibition [2] 23% | inhibition [3] -2% | outcome [5] | outcome [6] | outcome [7] | outcome [8]
active: growth inhibition [1] 78% | growth inhibition [4] 90%

COc1cc(C)nc2ccc(NC(=O)c3ccc(C(=O)Nc4ccc5nc(C)cc(OC)c5c4)cc3)cc12
active: growth inhibition [1] 72% | growth inhibition [4] 96%
inactive: inhibition [2] 27% | inhibition [3] -5% | outcome [5] | outcome [6] | outcome [7] | outcome [8]

COc1ccc(-c2cnc3ccc(NCc4ccc(S(N)(=O)=O)cc4)nn23)cc1
inactive: inhibition [2] 19% | inhibition [3] -2% | outcome [5] | outcome [6] | outcome [7] | outcome [8]
active: growth inhibition [1] 99% | growth inhibition [4] 96%

CCc1ccc(CNCC(CCNc2cc(=O)c3ccccc3[nH]2)NCc2cc(Br)cc(Br)c2)o1 (stereo not given)
inactive: inhibition [2] -11% | inhibition [3] 1% | outcome [5] | outcome [6] | outcome [7] | outcome [8]
active: growth inhibition [1] 92% | growth inhibition [4] 100%

O=C(NCCN1CCCC1)c1cccc(-c2ccc(-c3nc4ccc(F)cc4[nH]3)s2)c1
inactive: growth inhibition [1] 4% | inhibition [3] -1% | outcome [5] | outcome [6] | outcome [7] | outcome [8]
active: inhibition [2] 51% | growth inhibition [4] 100%

CCNc1cc(C)nc(Nc2ccc(NC(=O)c3cccs3)cc2)n1
active: growth inhibition [1] 50% | growth inhibition [4] 101%
inactive: inhibition [2] 21% | inhibition [3] 0% | outcome [5] | outcome [6] | outcome [7] | outcome [8]

O=C(Nc1cccc(-c2ccc(-c3nc4ccc(C(F)(F)F)cc4[nH]3)cc2)c1)Nc1ccc(F)c(F)c1F
active: growth inhibition [1] 99% | growth inhibition [4] 102%
inactive: inhibition [2] 45% | inhibition [3] -2% | outcome [5] | outcome [6] | outcome [7] | outcome [8]

Cc1cccc2[nH]c(-c3ccc(-c4ccc(CNCc5ccccc5)cc4)s3)nc12
inactive: inhibition [2] 22% | inhibition [3] -1% | outcome [5] | outcome [6] | outcome [7] | outcome [8]
active: growth inhibition [1] 87% | growth inhibition [4] 103%

Cc1ccc(F)cc1S(=O)(=O)NCC(C)c1ccc(NC(=O)Nc2cccc(F)c2)cc1 (stereo not given)
active: growth inhibition [4] 95%
inactive: growth inhibition [1] 5% | inhibition [2] 20% | inhibition [3] 2% | outcome [5] | outcome [6] | outcome [7] | outcome [8]

COc1nc(Nc2cccc(C)c2)nc(OC)n1
active: growth inhibition [4] 94%
inactive: growth inhibition [1] -5% | inhibition [2] 46% | inhibition [3] 1% | outcome [5] | outcome [6] | outcome [7] | outcome [8]

CCCCc1cc(O)c2c(c1)OC(C)(C)C=C2C1=CCN(Cc2ccccc2)CC1
active: growth inhibition [4] 98%
inactive: growth inhibition [1] 3% | inhibition [2] 9% | inhibition [3] -5% | outcome [5] | outcome [6] | outcome [7] | outcome [8]

Clc1ccccc1CCNCC1CCN(CC2CCCCC2)CC1
active: growth inhibition [4] 97%
inactive: growth inhibition [1] 38% | inhibition [2] 45% | inhibition [3] -5% | outcome [5] | outcome [6] | outcome [7] | outcome [8]

CC(C)CC(NC(=O)c1ccc(F)cc1)C(=O)N[C@H](/C=N/N1CCNC1=O)CC(C)C (stereo not given in full)
inactive: inhibition [2] -5% | inhibition [3] -4% | outcome [5] | outcome [6] | outcome [7] | outcome [8]
active: growth inhibition [1] 84% | growth inhibition [4] 89%

O=C(NCc1cc2c(cc1Cl)OCO2)c1ccc(CNC2CCN(Cc3ccccc3)CC2)cc1
inactive: growth inhibition [1] 47% | inhibition [2] 11% | inhibition [3] -3% | outcome [5] | outcome [6] | outcome [7] | outcome [8]
active: growth inhibition [4] 100%

CCCCCCCCn1c2c(c(=N)c3c1CCC3)CCCC2
active: growth inhibition [1] 100% | inhibition [2] 57% | growth inhibition [4] 101%
inactive: inhibition [3] 2% | outcome [5] | outcome [6] | outcome [7] | outcome [8]

Cc1cccc2[nH]c(-c3ccc(-c4ccc(NC(=O)CN5CCN(C)CC5)cc4)cc3)nc12
active: growth inhibition [1] 83% | growth inhibition [4] 100%
inactive: inhibition [2] 29% | inhibition [3] 1% | outcome [5] | outcome [6] | outcome [7] | outcome [8]

CCCCN(CCCC)CC(O)c1cc(-c2ccc(Cl)cc2)nc2c(Cl)cc(Cl)cc12 (stereo not given)
inactive: inhibition [2] -12% | inhibition [3] 1% | outcome [5] | outcome [6] | outcome [7] | outcome [8]
active: growth inhibition [1] 97% | growth inhibition [4] 97%

CS(=O)(=O)c1ccc(-c2nc(NCC3CCCCC3)cc(C(F)(F)F)n2)cc1
active: growth inhibition [1] 76% | growth inhibition [4] 83%
inactive: inhibition [2] -9% | inhibition [3] 2% | outcome [5] | outcome [6] | outcome [7] | outcome [8]

CS(=O)(=O)n1c(CN2CCN(c3ncc(C(F)(F)F)cc3Cl)CC2)nc2ccccc21
inactive: inhibition [2] -2% | inhibition [3] -4% | outcome [5] | outcome [6] | outcome [7] | outcome [8]
active: growth inhibition [1] 59% | growth inhibition [4] 83%

c1ccc2c(C3CCN(CCCCOc4ccc5c(c4)CCN(CC4CC4)CC5)CC3)c[nH]c2c1
inactive: inhibition [3] -8% | outcome [5] | outcome [6] | outcome [7] | outcome [8]
active: growth inhibition [1] 97% | inhibition [2] 74% | growth inhibition [4] 99%

Cc1nnsc1C(=O)Nc1ccc(-c2cccc(-c3nc4c(C)cccc4[nH]3)c2)cc1
active: growth inhibition [4] 98%
inactive: growth inhibition [1] 47% | inhibition [2] 23% | inhibition [3] 4% | outcome [5] | outcome [6] | outcome [7] | outcome [8]

COc1ccc(-c2nc3nc4ccccc4cc3[nH]2)c(OCC(O)CNC(C)C)c1 (stereo not given)
inactive: inhibition [2] 19% | inhibition [3] -1% | outcome [5] | outcome [6] | outcome [7] | outcome [8]
active: growth inhibition [1] 96% | growth inhibition [4] 98%

CC(C)(C)OC(=O)n1cc(C2CCN(CCCC34CCCc5cccc(c53)NC4=O)CC2)c2ccncc21 (stereo not given)
active: growth inhibition [4] 92%
inactive: growth inhibition [1] -2% | inhibition [2] 20% | inhibition [3] -5% | outcome [5] | outcome [6] | outcome [7] | outcome [8]

Cc1cccc(OC2CCN(c3ncc(C(=O)NCCCN4CCCC4=O)cc3Cl)CC2)c1
active: growth inhibition [1] 95% | growth inhibition [4] 96%
inactive: inhibition [2] 7% | inhibition [3] -2% | outcome [5] | outcome [6] | outcome [7] | outcome [8]

Cc1ccc(NC(=O)N2CCC(n3c(-c4ccccc4)nc4cccnc43)CC2)cc1F
active: growth inhibition [1] 85% | growth inhibition [4] 96%
inactive: inhibition [2] 23% | inhibition [3] 2% | outcome [5] | outcome [6] | outcome [7] | outcome [8]

OC(CN(Cc1ccccc1)Cc1ccccc1)Cn1c2ccc(Cl)cc2c2cc(Cl)ccc21 (stereo not given)
inactive: inhibition [2] 5% | inhibition [3] 6% | outcome [5] | outcome [6] | outcome [7] | outcome [8]
active: growth inhibition [1] 95% | growth inhibition [4] 89%

Cc1ccc([N+](=O)[O-])cc1NC(=O)N(CC(O)c1ccccc1)C1CCCCC1 (stereo not given)
active: growth inhibition [1] 98% | growth inhibition [4] 100%
inactive: inhibition [2] 11% | inhibition [3] 6% | outcome [5] | outcome [6] | outcome [7] | outcome [8]

COc1ccc(CNCc2cccc(-c3cccc(-c4nc5c(C)cccc5[nH]4)c3)c2)cc1
active: growth inhibition [1] 60% | growth inhibition [4] 102%
inactive: inhibition [2] 31% | inhibition [3] -4% | outcome [5] | outcome [6] | outcome [7] | outcome [8]

O=C(CCNc1ccnc(NCC2CCCCC2)n1)Nc1ccccc1
active: inhibition [2] 55% | growth inhibition [4] 95%
inactive: growth inhibition [1] 48% | inhibition [3] -3% | outcome [5] | outcome [6] | outcome [7] | outcome [8]

CC(C)(C)c1ccc(NC(=O)c2cccc(CN3CCCN(CC4CCCCC4)CC3)c2)cc1
inactive: growth inhibition [1] 47% | inhibition [3] 1% | outcome [5] | outcome [6] | outcome [7] | outcome [8]
active: inhibition [2] 97% | growth inhibition [4] 93%

COc1cccc(C(=O)NCc2n[nH]c(=S)n2-c2ccc(Cl)c(Cl)c2)c1
active: growth inhibition [1] 100% | growth inhibition [4] 102%
inactive: inhibition [2] -1% | inhibition [3] 5% | outcome [5] | outcome [6] | outcome [7] | outcome [8]

COc1ccc2nccc(N3CCC(NCCNCc4ccc5c(n4)NC(=O)CO5)C3)c2n1 (stereo not given)
inactive: growth inhibition [1] 47% | inhibition [2] 0% | inhibition [3] 3% | outcome [5] | outcome [6] | outcome [7] | outcome [8]
active: growth inhibition [4] 100%

O=C(Nc1ccc(S(=O)(=O)N2CCCCC2)cc1)c1cc(-c2cc(Cl)ccc2O)n[nH]1
active: growth inhibition [1] 87% | growth inhibition [4] 97%
inactive: inhibition [2] 36% | inhibition [3] 0% | outcome [5] | outcome [6] | outcome [7] | outcome [8]

COc1ccc(C#Cc2ccc(-c3c(C)[nH]c(C)c(Cl)c3=O)cc2)cc1
inactive: inhibition [2] -6% | inhibition [3] 2% | outcome [5] | outcome [6] | outcome [7] | outcome [8]
active: growth inhibition [1] 97% | growth inhibition [4] 97%

Cc1[nH]c2ccc(-c3ccccc3)cc2c(=O)c1Br
active: growth inhibition [1] 97% | growth inhibition [4] 97%
inactive: inhibition [2] -13% | inhibition [3] 4% | outcome [5] | outcome [6] | outcome [7] | outcome [8]

N#Cc1cccc(-c2cccc(C(=O)NC3CCC(CCN4CCc5ccc(C#N)cc5CC4)CC3)c2)c1 (stereo not given)
inactive: inhibition [2] 31% | inhibition [3] -6% | outcome [5] | outcome [6] | outcome [7] | outcome [8]
active: growth inhibition [1] 57% | growth inhibition [4] 99%

Cc1ccc(C)c(-n2c(SCC(=O)Nc3ccc(C(N)=O)cc3)nnc2-c2cccc(Cl)c2)c1
inactive: inhibition [2] 6% | inhibition [3] 4% | outcome [5] | outcome [6] | outcome [7] | outcome [8]
active: growth inhibition [1] 91% | growth inhibition [4] 92%
